Reference: PubChem BioAssay (NCI)
This is part of a sample that, as a whole, favours compounds with a hit. Of some 79,000 tested, about 15% had one in any assay. Active and inactive are the calls of the source. Rule as the data show it: active = growth inhibition above about 70%; inactive = the rest.

Test: NCI Yeast Anticancer Drug Screen. Data for the cln2 rad14 strain (AID 165);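 also: 0% = growth equal to vehicle treated cultures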
Conditions: S. cerevisiae cln2 rad14 strain, at 50.0 µM (retest, dose inferred, filed as 5.0), active compounds read high
In short: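 Yeast strain cln2 rad14, bearing defects in cell cycle control and DNA repair, serves as the test system; values reflect growth inhibition compared with vehicle.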
For `COc1cccc2c1C(=O)c1c(O)c3c(c(O)c1C2=O)C[C@@](O)(C(C)=O)C[C@@H]3OC1CC(O)C(O)C(C)O1` (stereo partly specified), the growth inhibition was 90% (active). In the case of `COc1cccc2c1C(=O)c1c(O)c3c(c(O)c1C2=O)C[C@@](O)(C(C)=O)C[C@@H]3OC1CC(N(C)C)C(O)C(C)O1` (stereo partly specified), the growth inhibition is reported as 97% (active). In the case of `C[N+]1(C)CCC(c2ccccc2)(c2ccccc2)C(=O)C1`, the growth inhibition is reported as -11% (inactive). For `CC[C@@]1(OC(=O)C(N)CCCCN)C(=O)OCc2c1cc1n(c2=O)Cc2cc3ccccc3nc2-1` (stereo partly specified), the growth inhibition was -36% (inactive). In the case of `CCN(CCO)CCNc1ccc(C)c2sc3ccccc3c(=O)c12`, the growth inhibition is reported as 94% (active). In the case of `NC(=O)SCC(=O)NNc1ccccc1`, the growth inhibition is reported as 60% (inactive). With `CCN(CC)c1ccc(C(=C2C=CC(=[N+](CC)CC)C=C2)c2ccc(N(CC)CC)cc2)cc1` the growth inhibition was 91% (active). For `Nc1ncnc2c(C3OC(CO)C(O)C3O)scc12` (stereo unspecified), the growth inhibition was 5% (inactive). In the case of `Nc1ccc(Cn2ccc3c4c(N)nc(N)nc4ccc32)cc1`, the growth inhibition is reported as 60% (inactive). With `Cc1n(CC(C)C)c2c([n+]1C)C(=O)c1ccccc1C2=O` the growth inhibition was 95% (active). For `c1ccc(Cc2cc3ccccc3c3ccccc23)cc1`, the growth inhibition was 6% (inactive). For `Nc1nc(N)c2c(Cl)c(CNc3ccc(Cl)c(Cl)c3)ccc2n1`, the growth inhibition was 98% (active). In the case of `C=C1CC2(CC(c3ccccc3OC)OC(c3ccccc3OC)C2)OC1=O` (stereo unspecified), the growth inhibition is reported as 79% (active). In the case of `O=[N+]([O-])c1c(Cl)nc2ccccn12`, the growth inhibition is reported as 15% (inactive). For `C/C(=N\NC(=S)N1CCN(c2ccccn2)CC1)c1nccs1`, the growth inhibition was 98% (active). With `Clc1nc(Cl)c(Cl)c(Cl)n1` the growth inhibition was 92% (active).
